The record followed here is the supplement of paper PMC10849652.

Of roughly 7,900 targets only a part is listed; those with a hit were picked by preference. About 0.6% of all pairs of compound and target were hits. A number with no mark means an inactive call.

Sequence of UniProt P17844 (P17844 whole entry, looked up): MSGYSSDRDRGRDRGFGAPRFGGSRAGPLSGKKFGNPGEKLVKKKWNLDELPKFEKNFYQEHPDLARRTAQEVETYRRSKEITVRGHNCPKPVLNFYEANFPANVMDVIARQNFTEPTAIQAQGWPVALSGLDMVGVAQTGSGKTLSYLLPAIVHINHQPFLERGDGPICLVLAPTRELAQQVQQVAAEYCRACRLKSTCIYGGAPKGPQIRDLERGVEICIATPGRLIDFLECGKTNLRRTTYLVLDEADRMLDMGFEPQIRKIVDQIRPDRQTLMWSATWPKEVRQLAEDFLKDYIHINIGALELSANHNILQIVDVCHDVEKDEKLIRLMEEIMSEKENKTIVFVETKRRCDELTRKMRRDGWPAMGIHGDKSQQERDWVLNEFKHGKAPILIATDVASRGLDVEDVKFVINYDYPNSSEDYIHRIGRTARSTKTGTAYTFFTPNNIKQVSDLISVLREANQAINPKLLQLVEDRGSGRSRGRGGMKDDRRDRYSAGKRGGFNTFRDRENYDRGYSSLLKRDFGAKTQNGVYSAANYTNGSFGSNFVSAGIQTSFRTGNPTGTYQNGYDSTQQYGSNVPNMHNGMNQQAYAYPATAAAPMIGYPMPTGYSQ
Sequence of UniProt P35222 (P35222 whole entry, looked up): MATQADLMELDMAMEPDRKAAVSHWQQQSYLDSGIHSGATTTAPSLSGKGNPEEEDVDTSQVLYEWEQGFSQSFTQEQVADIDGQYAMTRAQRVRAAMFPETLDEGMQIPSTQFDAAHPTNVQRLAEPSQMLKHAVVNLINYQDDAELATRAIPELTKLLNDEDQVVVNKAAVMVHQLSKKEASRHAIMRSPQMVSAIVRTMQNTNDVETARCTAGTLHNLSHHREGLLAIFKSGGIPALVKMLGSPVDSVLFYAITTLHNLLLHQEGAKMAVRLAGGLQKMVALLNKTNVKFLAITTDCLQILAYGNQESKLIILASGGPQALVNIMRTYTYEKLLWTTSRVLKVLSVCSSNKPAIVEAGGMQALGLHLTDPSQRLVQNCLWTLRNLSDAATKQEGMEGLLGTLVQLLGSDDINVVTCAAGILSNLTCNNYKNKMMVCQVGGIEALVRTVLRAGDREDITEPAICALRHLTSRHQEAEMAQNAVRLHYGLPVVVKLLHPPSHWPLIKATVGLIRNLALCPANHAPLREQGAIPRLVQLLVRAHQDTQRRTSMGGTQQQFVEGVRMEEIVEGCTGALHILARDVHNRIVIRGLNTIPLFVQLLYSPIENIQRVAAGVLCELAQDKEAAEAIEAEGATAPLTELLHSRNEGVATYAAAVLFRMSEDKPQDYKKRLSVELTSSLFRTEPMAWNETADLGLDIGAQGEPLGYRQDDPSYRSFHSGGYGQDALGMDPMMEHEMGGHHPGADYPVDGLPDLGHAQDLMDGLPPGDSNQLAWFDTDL
Sequence of UniProt O94905 (O94905 whole entry, looked up): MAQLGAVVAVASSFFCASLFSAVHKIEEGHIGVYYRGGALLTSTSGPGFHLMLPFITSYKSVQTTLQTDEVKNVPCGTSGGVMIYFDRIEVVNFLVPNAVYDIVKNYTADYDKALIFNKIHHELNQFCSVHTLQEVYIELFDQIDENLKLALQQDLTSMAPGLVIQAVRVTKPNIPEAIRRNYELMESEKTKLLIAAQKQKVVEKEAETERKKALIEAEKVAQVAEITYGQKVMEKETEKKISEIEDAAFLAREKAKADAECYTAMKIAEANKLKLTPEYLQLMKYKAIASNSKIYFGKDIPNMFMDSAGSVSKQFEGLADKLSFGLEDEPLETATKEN
Sequence of UniProt Q9HBU6 (Q9HBU6 whole entry, looked up): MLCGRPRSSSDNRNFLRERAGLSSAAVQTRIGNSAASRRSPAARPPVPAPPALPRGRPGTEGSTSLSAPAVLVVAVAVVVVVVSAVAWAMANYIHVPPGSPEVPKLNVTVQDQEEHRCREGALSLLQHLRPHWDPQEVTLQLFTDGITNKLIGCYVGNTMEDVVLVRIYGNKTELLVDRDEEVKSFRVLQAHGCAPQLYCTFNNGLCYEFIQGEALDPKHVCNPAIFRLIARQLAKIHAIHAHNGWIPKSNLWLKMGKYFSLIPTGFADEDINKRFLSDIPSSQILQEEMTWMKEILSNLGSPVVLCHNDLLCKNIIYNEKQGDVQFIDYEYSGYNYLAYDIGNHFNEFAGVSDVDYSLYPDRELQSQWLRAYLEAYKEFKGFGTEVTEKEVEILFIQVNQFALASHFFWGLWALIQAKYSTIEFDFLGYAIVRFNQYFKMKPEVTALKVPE
Sequence of UniProt Q9NQI0 (Q9NQI0 whole entry, looked up): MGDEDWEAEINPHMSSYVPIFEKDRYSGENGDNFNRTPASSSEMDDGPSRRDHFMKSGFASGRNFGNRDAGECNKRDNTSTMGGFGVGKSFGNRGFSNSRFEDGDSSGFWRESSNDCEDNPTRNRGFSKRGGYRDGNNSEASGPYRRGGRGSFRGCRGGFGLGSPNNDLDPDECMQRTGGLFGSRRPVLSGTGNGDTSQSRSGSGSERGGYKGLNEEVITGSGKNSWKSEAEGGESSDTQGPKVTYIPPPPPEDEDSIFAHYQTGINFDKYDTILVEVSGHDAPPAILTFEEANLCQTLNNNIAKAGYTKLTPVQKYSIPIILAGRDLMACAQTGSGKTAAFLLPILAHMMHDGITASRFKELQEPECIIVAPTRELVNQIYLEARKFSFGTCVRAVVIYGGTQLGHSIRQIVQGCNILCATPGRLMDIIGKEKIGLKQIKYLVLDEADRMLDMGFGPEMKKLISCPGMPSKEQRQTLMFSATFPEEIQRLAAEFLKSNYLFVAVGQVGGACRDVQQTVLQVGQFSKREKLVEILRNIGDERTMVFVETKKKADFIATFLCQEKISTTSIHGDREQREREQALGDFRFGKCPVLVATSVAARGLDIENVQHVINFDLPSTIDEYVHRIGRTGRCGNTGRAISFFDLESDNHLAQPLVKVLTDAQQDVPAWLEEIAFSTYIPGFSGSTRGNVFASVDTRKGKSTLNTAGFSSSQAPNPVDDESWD
Sequence of UniProt Q96KC8 (Q96KC8 whole entry, looked up): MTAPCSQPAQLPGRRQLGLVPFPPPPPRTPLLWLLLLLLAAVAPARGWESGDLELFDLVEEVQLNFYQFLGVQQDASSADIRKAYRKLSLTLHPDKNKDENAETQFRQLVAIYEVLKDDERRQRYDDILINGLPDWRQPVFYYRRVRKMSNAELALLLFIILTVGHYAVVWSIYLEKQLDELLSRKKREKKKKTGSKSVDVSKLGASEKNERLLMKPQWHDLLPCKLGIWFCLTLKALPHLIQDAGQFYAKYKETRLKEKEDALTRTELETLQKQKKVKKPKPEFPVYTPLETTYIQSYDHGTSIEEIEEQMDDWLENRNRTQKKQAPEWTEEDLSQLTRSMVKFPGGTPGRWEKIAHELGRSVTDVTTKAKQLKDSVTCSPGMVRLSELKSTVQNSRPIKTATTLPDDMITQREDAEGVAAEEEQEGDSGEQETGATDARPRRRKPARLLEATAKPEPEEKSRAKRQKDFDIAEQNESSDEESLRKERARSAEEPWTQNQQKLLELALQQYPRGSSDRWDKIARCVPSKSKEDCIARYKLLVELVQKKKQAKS
Sequence of UniProt Q8N6R0 (Q8N6R0 whole entry, looked up): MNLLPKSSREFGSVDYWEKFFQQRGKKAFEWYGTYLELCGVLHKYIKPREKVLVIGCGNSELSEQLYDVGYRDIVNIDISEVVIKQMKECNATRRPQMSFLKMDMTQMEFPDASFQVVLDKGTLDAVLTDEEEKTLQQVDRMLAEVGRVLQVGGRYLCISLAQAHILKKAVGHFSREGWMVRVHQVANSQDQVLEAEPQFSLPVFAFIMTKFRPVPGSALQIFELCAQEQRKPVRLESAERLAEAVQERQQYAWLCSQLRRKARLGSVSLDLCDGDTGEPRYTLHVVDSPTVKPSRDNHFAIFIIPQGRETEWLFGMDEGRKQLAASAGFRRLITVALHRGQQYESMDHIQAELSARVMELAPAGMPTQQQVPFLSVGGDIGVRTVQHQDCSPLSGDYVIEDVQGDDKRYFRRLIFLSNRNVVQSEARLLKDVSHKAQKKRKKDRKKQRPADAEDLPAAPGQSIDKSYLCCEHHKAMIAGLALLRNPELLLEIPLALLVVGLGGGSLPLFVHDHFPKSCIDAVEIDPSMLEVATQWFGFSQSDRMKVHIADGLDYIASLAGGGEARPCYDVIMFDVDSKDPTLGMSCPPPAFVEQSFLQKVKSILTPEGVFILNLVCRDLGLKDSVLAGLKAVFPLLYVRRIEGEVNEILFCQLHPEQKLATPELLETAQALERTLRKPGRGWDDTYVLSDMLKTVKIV
Sequence of UniProt Q16254 (Q16254 whole entry, looked up): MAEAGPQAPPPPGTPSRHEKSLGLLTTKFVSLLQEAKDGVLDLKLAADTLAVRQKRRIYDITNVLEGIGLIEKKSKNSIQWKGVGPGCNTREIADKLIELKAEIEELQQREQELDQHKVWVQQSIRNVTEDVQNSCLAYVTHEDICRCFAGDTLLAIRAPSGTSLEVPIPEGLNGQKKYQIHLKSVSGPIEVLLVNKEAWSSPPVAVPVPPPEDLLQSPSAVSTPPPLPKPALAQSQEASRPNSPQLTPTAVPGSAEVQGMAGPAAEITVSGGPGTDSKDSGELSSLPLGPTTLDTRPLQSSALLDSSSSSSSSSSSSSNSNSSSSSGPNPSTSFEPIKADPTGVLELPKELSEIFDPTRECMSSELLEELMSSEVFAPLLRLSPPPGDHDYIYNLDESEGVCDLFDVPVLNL
Sequence of UniProt Q9NWS6 (Q9NWS6 whole entry, looked up): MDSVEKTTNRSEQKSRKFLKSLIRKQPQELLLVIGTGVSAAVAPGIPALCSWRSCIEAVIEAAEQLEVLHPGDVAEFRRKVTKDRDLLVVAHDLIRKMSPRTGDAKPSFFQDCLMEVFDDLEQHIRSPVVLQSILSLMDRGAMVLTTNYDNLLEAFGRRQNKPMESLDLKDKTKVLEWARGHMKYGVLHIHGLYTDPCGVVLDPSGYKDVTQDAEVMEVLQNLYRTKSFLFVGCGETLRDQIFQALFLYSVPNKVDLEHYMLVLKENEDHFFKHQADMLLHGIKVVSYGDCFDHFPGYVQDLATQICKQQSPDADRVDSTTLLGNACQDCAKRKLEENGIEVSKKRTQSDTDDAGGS

Compound in this experiment: Cc1cc(SCc2sc(-c3ccc(C(F)(F)F)cc3)nc2C)ccc1OCC(=O)O
In words: log2 fold change, soluble protein after heating vs DMSO (PISA); higher = thermal stabilisation; K562 cells, 10 uM, 30 min; active = over 0.2 and 3.5 SD of the protein, either way, in both replicates (recomputed). An outline of the steps:
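Quantification of soluble protein used TMTpro 16plex LC-MS/MS, with channel sums equalised. Samples were the supernatant after 21,000xg for 90 min of pooled aliquots from K562 cells (2×10^6 cells/mL) treated with 10 μM compound for 30 min, heated for 3 min over 48°C-58°C, and extracted in PBS with 0.5% NP-40 at 4°C. Values, from duplicates, describe thermal stability against control samples on a log2 fold-change scale.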
As to DDX39A (UniProt O00148), the log2 fold change is 0.05.

For DCAF10 (UniProt Q5QP82), the log2 fold change was -0.098.

Turning to EDC4 (UniProt Q6P2E9), the log2 fold change is 0.033.

For EHD2 (UniProt Q9NZN4), the log2 fold change was 0.002.

With DNAH10 (UniProt Q8IVF4), the log2 fold change was -0.082.

Turning to ETNK1 (UniProt Q9HBU6), the log2 fold change was 0.118.

DDX4 (UniProt Q9NQI0): the log2 fold change was -0.232.

With E2F4 (UniProt Q16254), the log2 fold change is -0.019.

EFL1 (UniProt Q7Z2Z2): the log2 fold change is 0.029.

As for EXTL2 (UniProt Q9UBQ6), the log2 fold change was -0.046.

Regarding ECPAS (UniProt Q5VYK3), the log2 fold change was 0.099.

EEF1AKNMT (UniProt Q8N6R0): the log2 fold change was 0.153.

For the target DNAJC1 (UniProt Q96KC8), the log2 fold change is 0.009.

Turning to DHX40 (UniProt Q8IX18), the log2 fold change is 0.01.

In the case of ERLIN2 (UniProt O94905), the log2 fold change was 0.155.

On to EED, A0A5F9ZI63, for which the log2 fold change is -0.013.

As for FAM118A (UniProt Q9NWS6), the log2 fold change was 0.097.

For CTNNB1 (UniProt P35222), the log2 fold change was -0.024.

Consider EXOC8 (UniProt Q8IYI6), for which the log2 fold change was 0.063.

Take DDX5 (UniProt P17844): the log2 fold change is 0.165.

For the target CTSB (UniProt P07858), the log2 fold change was 0.015.

As to FAM160B1 (UniProt Q5W0V3), the log2 fold change was 0.049.

With DNAAF2 (UniProt Q9NVR5), the log2 fold change is -0.034.

DYNC1I2 isoform 5 (UniProt Q13409): the log2 fold change is -0.007.
